In the supplement of paper PMC10127200 one finds Euclidean distance data, which are given here for 23 molecules.

Assay in all cases: Euclidean distance of Cell Painting phenotypic profile (signed KS, 77 features) to DMSO centroid (dimensionless distance); 5 or 10 uM (library dependent); higher = stronger phenotypic change vs DMSO (phenoactivity)
Holding throughout (settings): 48 h

Assay [1] deals with 786-O. The gist of the method: (§1)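 Five cancer lines and a healthy fibroblast line received library compounds at 10 or 5 uM (library-dependent, 0.1% DMSO final) for 48 h. Stained cells were imaged confocally at 20X (9 fields/well). Harmony extracted 77 features, each scored as a signed Kolmogorov-Smirnov statistic against same-plate vehicle wells. Profiles were plate-position corrected, correlation-weighted and replicate-averaged at the top dose. Phenoactivity is the Euclidean distance from each profile to the median vehicle profile.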

For assay [2], the system named is A549. Put shortly:
as §1

For assay [3], the system named is DU145. Put shortly:
as §1

In assay [4] the test system is FB. The gist of the method: as §1
For assay [5], the system named is HEPG2. The gist of the method: as §1
The test system of assay [6] is OVCAR4. Put shortly:
as §1

Each structure is given as a SMILES string. Where a name gives a salt, the structure may show the parent alone.

With `O=C(O)Cc1ccccc1Nc1c(Cl)cccc1Cl` [Diclofenac Sodium], the Euclidean distance was determined as 1.2 in assay [1]; 0.988 in assay [2]; 0.729 in assay [3]; 1.14 in assay [4]; 0.995 in assay [5]; 0.677 in assay [6].

As for `Cc1ccccc1N1C(=O)c2cc(S(N)(=O)=O)c(Cl)cc2NC1C` (stereo not drawn) [Metolazone], the Euclidean distance in assay [1] stood at 1.06; in assay [2], 0.914; in assay [3], 1.26; in assay [4], 0.909; in assay [5], 0.715; in assay [6], 1.05.

Consider `CCCCNc1ncc(-c2ccc(CN3CCOCC3)cn2)c(NC2CCC(O)CC2)n1` (stereo not drawn), for which the Euclidean distance was determined as 0.709 in assay [1]; 1.2 in assay [2]; 0.694 in assay [3]; 1.26 in assay [4]; 0.659 in assay [5]; 0.882 in assay [6].

`CC(C)(C)[C@H]1CC[C@H](CC2=C(O)C(=O)c3ccccc3C2=O)CC1` [Buparvaquone]: the Euclidean distance in assay [1] came to 1.16; in assay [2], 1.1; in assay [3] it was 1.17; in assay [4], 0.844; in assay [5] it was 0.483; in assay [6], 1.44.

As to `Cn1c(=O)c2[nH]c(Br)nc2n(C)c1=O` [Pamabrom], the Euclidean distance in assay [1] was found to be 0.794; in assay [2], 0.799; in assay [3], 1.56; in assay [4], 1.18; in assay [5], 0.337; in assay [6], 0.81.

Turning to `NC1=N[C@@]2(c3cc(NC(=O)c4ccc(F)cn4)ccc3F)COC[C@H]2CS1`, the Euclidean distance stood at 1.08 in assay [1]; 1.29 in assay [2]; 1.47 in assay [3]; 1.04 in assay [4]; 0.861 in assay [5]; 1.05 in assay [6].

`C=C1[C@H](CO)[C@@H](O)C[C@@H]1n1cnc2c(=O)[nH]c(N)nc21` [Entecavir]: the Euclidean distance in assay [1] amounted to 1.46; in assay [2], 1.16; in assay [3], 1.05; in assay [4], 1.14; in assay [5], 1.35; in assay [6] it was 1.15.

With `CC1(C)S[C@@H]2[C@H](NC(=O)[C@H](N)c3ccccc3)C(=O)N2[C@H]1C(=O)OCOC(=O)[C@@H]1N2C(=O)C[C@H]2S(=O)(=O)C1(C)C` [Sultamicillin], the Euclidean distance in assay [1] turned out to be 1.46; in assay [2] it was 0.999; in assay [3], 0.805; in assay [4], 1.26; in assay [5], 0.611; in assay [6], 1.28.

Take `O=C(Cn1cnnn1)N[C@@H]1C(=O)N2C(C(=O)O)=C(CSc3nncs3)CS[C@H]12` [Ceftezole]: the Euclidean distance in assay [1] stood at 1.01; in assay [2] it was 0.658; in assay [3], 0.963; in assay [4], 1.09; in assay [5], 0.476; in assay [6] it was 0.782.

For the molecule `O=C(Cc1ccc(-c2ccc(OCCN3CCOCC3)cc2)cn1)NCc1ccccc1`, the Euclidean distance in assay [1] is 3.21; in assay [2], 3.15; in assay [3], 4.51; in assay [4], 2.74; in assay [5] it was 3.85; in assay [6] it was 2.99.

Regarding `COc1ccc2cc1Oc1ccc(cc1)C[C@H]1c3c(cc4c(c3Oc3cc5c(cc3OC)CCN(C)[C@@H]5C2)OCO4)CCN1C` [Cepharanthine], the Euclidean distance was 4.22 in assay [1]; 4.24 in assay [2]; 3.62 in assay [3]; 4.8 in assay [4]; 3.63 in assay [5]; 3.87 in assay [6].

On to `COc1ccc(C(C)=O)c(O)c1` [Paeonol], for which the Euclidean distance in assay [1] was determined as 1.07; in assay [2], 0.755; in assay [3] it was 0.885; in assay [4], 0.979; in assay [5], 0.302; in assay [6], 1.58.

Regarding `CC[C@@H]1/C=C(\C)C[C@H](C)C[C@H](OC)[C@H]2O[C@@](O)(C(=O)C(=O)N3CCCC[C@H]3C(=O)O[C@H](/C(C)=C/[C@@H]3CC[C@@H](O)[C@H](OC)C3)[C@H](C)[C@@H](O)CC1=O)[C@H](C)C[C@@H]2OC` [Ascomycin (FK520)], the Euclidean distance was found to be 1.06 in assay [1]; 1.18 in assay [2]; 1.28 in assay [3]; 1.43 in assay [4]; 0.58 in assay [5]; 0.799 in assay [6].

As to `CN1CCC(CNc2ccc3ncc(-c4cccc(OC(F)(F)F)c4)n3n2)CC1` [SGI-1776 free base], the Euclidean distance in assay [1] is 2.39; in assay [2], 3.26; in assay [3], 1.73; in assay [4], 3.26; in assay [5], 4; in assay [6] it was 1.54.

For the molecule `Cc1nc2n(c(=O)c1CCN1CCC(c3noc4cc(F)ccc34)CC1)CCCC2O` (stereo not drawn) [Paliperidone], the Euclidean distance in assay [1] was found to be 0.901; in assay [2], 0.427; in assay [3], 0.828; in assay [4], 0.783; in assay [5], 0.494; in assay [6], 0.895.

In the case of `O=C(Oc1ccccc1C(=O)O)c1ccccc1O` [Sasapyrine], the Euclidean distance came to 0.578 in assay [1]; 0.394 in assay [2]; 0.556 in assay [3]; 0.969 in assay [4]; 0.413 in assay [5]; 1.18 in assay [6].

Regarding `CN(C)C(=O)COC(=O)Cc1ccc(OC(=O)c2ccc(NC(=N)N)cc2)cc1` [Camostat Mesilate], the Euclidean distance amounted to 1.16 in assay [1]; 0.62 in assay [2]; 1.08 in assay [3]; 0.645 in assay [4]; 0.823 in assay [5]; 1.71 in assay [6].

Regarding `CCOC(=O)[C@H](CCc1ccccc1)N[C@@H](C)C(=O)N1C(=O)N(C)C[C@H]1C(=O)O` [Imidapril HCl], the Euclidean distance amounted to 0.604 in assay [1]; 0.657 in assay [2]; 0.965 in assay [3]; 1.1 in assay [4]; 1.55 in assay [5]; 1.05 in assay [6].

For `CCOC(=O)c1ccc(OC(=O)CCCCCNC(=N)N)cc1` [Gabexate Mesylate], the Euclidean distance was 1.36 in assay [1]; 0.886 in assay [2]; 1.01 in assay [3]; 0.822 in assay [4]; 1.58 in assay [5]; 1.68 in assay [6].

As for `COC(=O)c1ccccc1O` [Methyl salicylate], the Euclidean distance in assay [1] was 0.625; in assay [2], 0.514; in assay [3], 0.585; in assay [4], 0.713; in assay [5], 0.768; in assay [6] it was 0.636.

In the case of `C#Cc1cccc(Nc2ncnc3cc(OCCOC)c(OCCOC)cc23)c1` [Erlotinib HCl (OSI-744)], the Euclidean distance in assay [1] is 1.55; in assay [2] it was 1.87; in assay [3], 1.94; in assay [4] it was 1.57; in assay [5] it was 0.884; in assay [6], 2.37.

Consider `CS(=O)(=O)n1cc2c(n1)CN([C@H]1CO[C@H](c3cc(F)ccc3F)[C@@H](N)C1)C2` [Omarigliptin (MK-3102)], for which the Euclidean distance worked out at 1.02 in assay [1]; 2.02 in assay [2]; 1.89 in assay [3]; 1.7 in assay [4]; 2.25 in assay [5]; 2.16 in assay [6].

With `CC(=O)O[C@]1(C(C)=O)CC[C@H]2[C@@H]3C=C(C)C4=CC(=O)CC[C@]4(C)[C@H]3CC[C@@]21C` [Megestrol Acetate], the Euclidean distance in assay [1] was 1.71; in assay [2] it was 1.65; in assay [3], 1.57; in assay [4], 1.46; in assay [5], 1.89; in assay [6] it was 1.61.
